Test results taken from PubChem BioAssay AID460 (PCMD, 2006).
Screen size: about 58,000 compounds; about 100 (0.17%) were called active. No stated cut-off is given here; in the data, active means inhibition above about 45%; inactive means the rest. What follows is part of a selection rich in actives, with near analogues and random picks from the rest.

target: Procathepsin L (Homo sapiens) (UniProt P07711); assay: blockers of CTSL protease activity – biochemical (AID 460); conditions: purified cathepsin L, fluorogenic substrate, fluorescence; active compounds read high;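 tested at 10 µM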;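 further: 0% = enzyme with no compound and 100% = no enzyme blank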
Sequence (P07711 114-288 limits assumed): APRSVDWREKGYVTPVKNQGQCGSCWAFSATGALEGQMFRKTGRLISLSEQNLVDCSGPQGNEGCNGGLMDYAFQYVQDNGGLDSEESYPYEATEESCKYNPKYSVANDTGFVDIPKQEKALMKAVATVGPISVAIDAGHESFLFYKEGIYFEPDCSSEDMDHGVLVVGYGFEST
Sequence (P07711 292-333 limits assumed): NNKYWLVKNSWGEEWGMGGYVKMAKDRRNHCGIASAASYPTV

inhibition, inactive:
CC(C)CCNC(=O)C1CCCN(S(=O)(=O)c2ccc(F)cc2)C1 (stereo not given) 9.49%
Cc1ccc(C2CC(=O)NC(SCC(=O)OCc3ccccc3)=C2C#N)o1 (stereo not given) 1.51%
COc1ccc(CCNc2ncnc3nc[nH]c23)cc1OC -2.05%
COc1ccc2c(c1OC)C(=O)N(c1ncn[nH]1)C2 2.08%
COC(=O)c1c(NC(=O)c2cccs2)sc2c1CCCC2 -9.15%
Cc1ccc(-c2cc(C(F)(F)F)n3nc(C(=O)N4CCCC4)cc3n2)cc1 -2.27%
O=C(NC1CCCC1)c1ccc(Br)s1 -2.98%
COc1ccc(NC2CC(=O)N(C)C2=O)cc1 (stereo not given) 4.64%
Cc1cc(C(F)(F)F)nn1-c1nc(-c2ccco2)cc(C(F)(F)F)n1 1.46%
COc1ccc(OC)c2c(N)c(C#N)c(C(F)(F)C(F)(F)F)nc12 -8.11%
CC(C)c1ccc(OCC(O)Cn2cnc3ccccc32)cc1 (stereo not given) -5.57%
Cc1cccc(N(CC(O)CN(C)C)S(=O)(=O)c2ccccc2)c1 (stereo not given) -0.65%
CC(=O)N=c1ncn(CC(COC(C)=O)OC(C)=O)c2nc[nH]c12 (stereo not given) -1.89%
Fc1ccc2[nH]c3c(N4CCN(Cc5ccc6c(c5)OCO6)CC4)ncnc3c2c1 -9.64%
Cc1c(C(=O)N2CC(C)OC(C)C2)sc2nc(-c3ccccc3)cn12 (stereo not given) 23%
CCOC(=O)c1cc2c(n(-c3ccc(C)cc3)c1=O)CCCC2=O -1.99%
CCOc1cc(/C=N/O)cc(Br)c1OC 2.18%
CCOC(=O)c1[nH]c2ccc(C)cc2c1N=C(C)N(C)C 0.54%
CC(C)(C)c1cc(CN2CCN(CCC#N)CC2)cc(C(C)(C)C)c1O 4.94%
O=C(c1ccccc1)c1ccc2nc(N3CCCCC3)c3nncn3c2c1 -3.17%
CCCCC(CC)C(=O)Nc1ccc(Cl)cn1 (stereo not given) 1.2%
COC(=O)c1cc(OC)c(OC)cc1NC(=O)C1CCCO1 (stereo not given) 17.4%
COc1ccc(Cn2cccc(NC(=O)Nc3ccc(C#N)cc3)c2=O)cc1 -10.3%
Cc1noc(C)c1C(=O)NC(C)c1ccc2c(c1)OCO2 (stereo not given) 19.1%
CCOC(=O)c1ccc(NC(=O)CSc2nnc(COc3ccccc3OC)n2C)cc1 -5.46%
O=C(NCC1CCCO1)C(C(=O)c1ccccc1)n1cc(Cl)ccc1=O (stereo not given) -10.2%
CSCCC(NS(=O)(=O)/C=C/c1ccccc1)C(=O)N1CCC(C)CC1 (stereo not given) 7.86%
CSc1cccc(NC(=O)C2CCCN2S(=O)(=O)c2ccc3c(c2)CCC(=O)N3)c1 (stereo not given) 7.66%
CCC(=O)Nc1nc(OC)cc(OC)n1 -4.97%
CCCC(=O)N1c2ccccc2NC2=C(C(=O)CCC2)C1c1ccc(F)cc1 (stereo not given) 3.55%
CCCc1cc(=O)[nH]c(SCC(=O)OCc2ccccc2)n1 -7.39%
CCC1CCCCN1CCNS(=O)(=O)c1ccc2c(c1)CCN2C(C)=O (stereo not given) 12.7%
CCOC(=O)C1=C(C)NC(=O)N(C(C)=O)C1c1ccc(Cl)cc1 (stereo not given) 12.8%
COc1ccc(-c2nnn(Cc3nc(N)nc(N4CCCCC4)n3)n2)cc1 -3.62%
CN(Cc1ccccc1)Cc1ccccc1F 6.62%
O=c1cc(Cn2nnc(-c3ccc(Cl)cc3)n2)nc2sccn12 18.2%
COC(=O)c1ccc(CN(c2ccccc2OC)S(=O)(=O)c2cccs2)o1 14%
CCn1c(CSc2nncn2-c2ccc(OC)cc2)nc2cc(S(=O)(=O)N(C)C)ccc21 15%
COc1ccc(OC)c(S(=O)(=O)N(C)CC(=O)N2CCN(c3ccccc3)CC2)c1 -0.18%
c1ccc2[nH]c(-c3nc4ccccc4[nH]3)nc2c1 3.52%
C[N+](C)(C)CCNC(=O)c1c(O)c2c([nH]c1=O)CCCC2 8.42%
NS(=O)(=O)c1ccc(CCNC(=O)Nc2ccc(Cl)cc2)cc1 0.5%
COCCNC(=O)C(C#N)c1nc2ccccc2nc1N1CCN(Cc2ccc3c(c2)OCO3)CC1 (stereo not given) -9.53%
CCOC(=O)c1c(C)nc(-c2ccccc2)nc1NC(=O)C(C)C 22.7%
CC(=O)Nc1ccc(S(=O)(=O)N2CCN(C3CCCCCCC3)CC2)cc1 7.05%
